{"source": "PubChem BioAssay (Tox21)", "note": "Where “and” joins values, the source holds several entries; their conditions need not be identical. Equal entries are not always repeated. Records with an inconclusive call do not appear. A structure can be active in one record and inactive in another. Calls of active or inactive are those of the source. Calls follow the shape of the dose curve; as a rule, active = well fitted inhibition curve with a large enough effect in the repeat runs; inconclusive = weak or mixed curves; inactive = no such curve, though single readings can be large or run the other way. % is scaled to controls: 0 for no effect and ±100 for the full control effect; potency is read from the fitted curve at half-maximal effect.", "data": [{"biological_target": "Cytochrome P450 2C19 (Homo sapiens) (UniProt P33261)", "sequence (P33261 whole entry, looked up)": "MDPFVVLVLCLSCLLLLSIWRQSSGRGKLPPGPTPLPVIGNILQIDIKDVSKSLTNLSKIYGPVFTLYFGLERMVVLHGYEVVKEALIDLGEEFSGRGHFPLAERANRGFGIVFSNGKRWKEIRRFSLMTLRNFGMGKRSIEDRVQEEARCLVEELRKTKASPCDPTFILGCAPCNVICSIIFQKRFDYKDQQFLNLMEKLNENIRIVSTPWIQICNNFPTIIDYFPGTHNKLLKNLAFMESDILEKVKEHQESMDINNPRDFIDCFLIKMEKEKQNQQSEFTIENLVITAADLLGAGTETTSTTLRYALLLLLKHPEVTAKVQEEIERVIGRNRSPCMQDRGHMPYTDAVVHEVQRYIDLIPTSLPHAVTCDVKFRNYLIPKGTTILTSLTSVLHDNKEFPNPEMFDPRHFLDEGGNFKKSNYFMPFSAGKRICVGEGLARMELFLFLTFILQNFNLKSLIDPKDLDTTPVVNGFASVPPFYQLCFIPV", "assay": "Cytochrome P450 Family 2 Subfamily C Member 19 (CYP2C19) small molecule antagonists: luciferase reporter qHTS assay (AID 1671197); also: nearly all actives have a fitted effect of over 65% in size", "conditions": "P450-Glo CYP2C19 enzyme, luciferin luminescence, 1 h; series mostly up to 115 µM; activity change, negative = inhibition: at the top concentration", "how_it_was_run": "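P450-Glo CYP2C19 screening system; proluciferin substrate; DMSO compound stocks; 10 min RT preincubation; NADPH regeneration, 1 h at 37C; luciferin detection reagent, 20 min RT; luminescence as RLU.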", "values": [{"smiles": "CC(C)CC(C)N", "note": "(centres undefined)", "activity change, negative = inhibition": "9.99% (inactive)"}, {"smiles": "O=C1C=CC(=O)c2ccccc21", "Potency": "14.2 µM (active)"}, {"smiles": "COC(=O)N(C(=O)N1COC2(C(=O)OC)Cc3cc(Cl)ccc3C2=N1)c1ccc(OC(F)(F)F)cc1", "note": "(centres undefined)", "Potency": "0.195 µM (active)"}, {"smiles": "CC(Cc1ccc(C(C)(C)C)cc1)CN1C[C@@H](C)O[C@@H](C)C1", "note": "(some centres undefined)", "Potency": "31.7 µM (active)"}, {"smiles": "Cc1cccc(OP(=O)(Oc2cccc(C)c2)Oc2cccc(C)c2)c1", "Potency": "20 µM (active)"}, {"smiles": "Oc1ccccc1Br", "activity change, negative = inhibition": "10.1% (inactive)"}, {"smiles": "Cc1cc(Cl)ccc1O[C@H](C)C(=O)O", "activity change, negative = inhibition": "6.35% (inactive)"}, {"smiles": "[Cl][Sb]([Cl])[Cl]", "activity change, negative = inhibition": "9.01% (inactive)"}, {"smiles": "N#C/C=C/C#N", "Potency": "18.7 µM (active)"}, {"smiles": "C=CC(=O)N(C)C", "activity change, negative = inhibition": "2.3% (inactive)"}, {"smiles": "CCCOCC(=Nc1ccc(Cl)cc1C(F)(F)F)n1ccnc1", "Potency": "0.71 µM (active)"}, {"smiles": "CN(CCCC(O)c1cccnc1)N=O", "note": "(centres undefined)", "activity change, negative = inhibition": "-0.0121% (inactive)"}, {"smiles": "CC(C)CC(C)Nc1ccc(Nc2ccccc2)cc1", "note": "(centres undefined)", "Potency": "0.698 µM (active)"}, {"smiles": "CC(O)C#N", "note": "(centres undefined)", "activity change, negative = inhibition": "-1.25% (inactive)"}, {"smiles": "c1ccc2cc3c(cc2c1)-c1cccc2cccc-3c12", "activity change, negative = inhibition": "23.4% (inactive)"}, {"smiles": "N#CNC#N", "activity change, negative = inhibition": "-0.482% (inactive)"}, {"smiles": "ClC1=C(Cl)[C@]2(Cl)[C@@H]3[C@@H]4C[C@@H]([C@H]5O[C@@H]45)[C@@H]3[C@@]1(Cl)C2(Cl)Cl", "Potency": "3.17 µM (active)"}, {"smiles": "CCOP(=S)(OCC)SCS(=O)(=O)CC", "Potency": "5.64 µM (active)"}, {"smiles": "ClC(Cl)=C(c1ccc(Cl)cc1)c1ccc(Cl)cc1", "Potency": "409 nM (active) and 710 nM (active)"}, {"smiles": "Clc1ccc(CCC(Cn2ccnc2)Sc2c(Cl)cccc2Cl)cc1", "note": "(centres undefined)", "Potency": "0.0347 µM (active)"}, {"smiles": "Nc1ccc(Sc2ccc(N)cc2)cc1", "Potency": "5.03 µM (active)"}, {"smiles": "O=C(O)C1C2CCC(O2)C1C(=O)O", "note": "(centres undefined)", "Potency": "36 µM (active) and inactive"}, {"smiles": "c1cc[c]([Sb]([c]2ccccc2)[c]2ccccc2)cc1", "Potency": "17.8 µM (active)"}, {"smiles": "Oc1c(Br)c(Br)c(Br)c(Br)c1Br", "activity change, negative = inhibition": "-29.4% (inactive)"}, {"smiles": "Cc1cc(N=Nc2ccccc2C)ccc1N", "Potency": "5.64 µM (active) and 8.94 µM (active)"}, {"smiles": "CC1(C)CC/C(=C/c2ccc(Cl)cc2)C1(O)Cn1cncn1", "note": "(centres undefined)", "Potency": "0.223 µM (active)"}, {"smiles": "CCCN(CC)CC1COC2(CCC(C(C)(C)C)CC2)O1", "note": "(centres undefined)", "Potency": "11.2 µM (active)"}, {"smiles": "CCCCCCCCCCCCCCCCCCn1cc[n+](C)c1", "Potency": "79.2 µM (active)"}, {"smiles": "Cc1ccc(CCl)cc1", "activity change, negative = inhibition": "-18.3% (inactive)"}, {"smiles": "CCOCn1c(-c2ccc(Cl)cc2)c(C#N)c(Br)c1C(F)(F)F", "Potency": "4.48 µM (active)"}, {"smiles": "CC(=O)c1ccc(-c2ccccc2)cc1", "Potency": "31.7 µM (active)"}, {"smiles": "CC[C@H](C)[C@H]1O[C@]2(C=C[C@@H]1C)C[C@@H]1C[C@@H](C/C=C(\\C)[C@@H](O[C@H]3C[C@H](OC)[C@@H](O[C@H]4C[C@H](OC)[C@@H](O)[C@H](C)O4)[C@H](C)O3)[C@@H](C)/C=C/C=C3\\CO[C@@H]4[C@H](O)C(C)=C[C@@H](C(=O)O1)[C@]34O)O2", "Potency": "21 µM (active)"}, {"smiles": "CC(C)[C@H](C(=O)OC(C#N)c1cccc(Oc2ccccc2)c1)c1ccc(OC(F)F)cc1", "note": "(some centres undefined)", "Potency": "17.8 µM (active)"}, {"smiles": "CC(Cl)CN(C)C", "note": "(centres undefined)", "activity change, negative = inhibition": "5.46% (inactive)"}]}]}
